Rows were chosen to be rich in hits. Some 20% of all compounds tested hit in one or more screens of this group.
HCMV antiviral = blocks human cytomegalovirus replication; hit rate 4.5% among 410,000; HFF cells, HCMV-luciferase reporter, 72 h; stronger effect = lower value; activity change, negative = inhibition, % at 57.5 µM; in the data active = activity change below about -60%; inconclusive = no clear call, values can overlap the other calls; inactive = above about -39%; note: % is set by controls: 0 for no effect and ±100 for the full control effect
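Two-dose cell screen: HFF monolayers treated with compounds and infected with luciferase-expressing HCMV at 1 PFU/cell, 72 h at 37C, then lysed for luciferase measurement.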
Shiga toxin inh = Shiga toxin inhibition; Vero cells, Shiga toxin protein synthesis inhibition reporter; inhibition, % at 38.7 µM; hit rate 9.2% among 290,000; AID 2315; in the data active = inhibition mostly above about 28%, no sharp cut-off; inactive = mostly below about 43%; note: 0% is about no effect
Pf growth 48h = inhibits P. falciparum growth in the first generation, 48 h; P. falciparum luciferase growth in erythrocytes, 48 h; Potency, µM (top dose mostly 28.7 µM), for the others: at the top dose activity change, negative = inhibition, actives largely listed as inhibitors; hit rate 5.9% among 310,000; AID 504832; note: potency is the fitted concentration of half-maximal effect; % is set by controls: 0 for no effect and ±100 for the full control effect
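Here the parasites carry a stable luciferase gene and grow inside erythrocytes in Albumax-based RPMI medium with compound for one erythrocytic cycle. Activity is scored as loss of luminescent signal.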
Cycloheximide cs = counter-screen hit for Shiga toxin inhibitors, cycloheximide. cell reporter, cycloheximide protein synthesis inhibition counterscreen. max response, %. hit rate 12% among 300,000. AID 2314; in the data active = max response mostly above about 13%, no sharp cut-off; inactive = mostly below about 14%; note: read at 38.3 µM for the half of the compounds with a filed dose; 0% is about no effect
Pf growth 96h = P. falciparum growth inhibition at 96 hour, primary screen for plastid delayed-death inhibitors. Potency, µM (doses to about 28.7 µM), inactives show at the highest dose activity change, negative = inhibition, most hits filed as inhibitors. AID 504834. hit rate 6.9% among 320,000. P. falciparum luciferase reporter growth, 96 h; note: potency is the fitted concentration of half-maximal effect; % is set by controls: 0 for no effect and ±100 for the full control effect
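Delayed-death screen, second-generation endpoint: infected erythrocytes, 2% hematocrit, 0.05% parasitemia final; 96 hours at 37 C, 5% CO2; luciferase detection reagent; luminescence decrease equals reduced growth.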
Starred values were filed as active, the others as inactive; i = inactive; ? = inconclusive; . = no result shown; [ ] = remark or other dose. Unless noted, calls come from the whole dose curve; as a rule, active = well fitted inhibition curve with a large enough effect; inconclusive = small, poorly fitted or top-dose-only effect, or another doubt; inactive = no such curve, though single readings can be large or run the other way.

SMILES | HCMV antiviral | Shiga toxin inh | Pf growth 48h | Cycloheximide cs | Pf growth 96h
CCNC(=S)NS(=O)(=O)c1ccc(CC)cc1 | -94.6* | -19.7 | 6.9% | -1.3 | ?
COc1ccc(NC(=O)N2CCCC(c3nc(-c4ccc(C(C)C)cc4)no3)C2)cc1 (centres undefined) | ? | 20.9 | 37.4% | 32.1* | 8.28µM*
Nn1c(SCc2nc3ccccc3[nH]2)nnc1-c1ccccc1 | -1.3 | 13.9 | 42.3% | 4.3 | 4.0%
COc1ccc(-c2c(C#Cc3ccsc3)c3ccccc3n2C)cc1 | -21.2 | 38.6* | ? | 23.0* | 3.29µM*
O=S(=O)(c1ccc(Cl)cc1)c1nnn2c1nc(NCc1ccc3c(c1)OCO3)c1sccc12 | 21.6 | . | . | . | .
Cn1c(=O)c(-c2ccccc2N)nc2ccccc21 | . | 36.6* | 30.5% | 13.6 | -25.9%
Cc1cccc(NC(=S)N/N=C/c2c[nH]c3ccccc23)c1 | 5.0 | 40.3* | ? | 14.1* | 43.9%
CCCn1c(=N)c(C(=O)NC2CCCC2)cc2c(=O)n3cc(C)ccc3nc21 | -18.8 | . | . | . | .
CC(=O)c1c(C)[nH]c(C(=O)OCC(=O)N2CCN(S(=O)(=O)c3ccc(C)cc3)CC2)c1C | 47.5 | . | ? | . | 13.1µM*
O=C(O)c1ccc(NS(=O)(=O)c2ccc(C(=O)Nc3ccccc3)cc2)cc1 | 26.8 | -12.3 | -11.2% | -0.3 | ?
CC1CCC(NC(=O)c2ccc3c(c2)N(Cc2cccc(F)c2)C(=O)c2ccccc2S3)CC1 (centres undefined) | 104.3 | . | . | . | .
COn1c2c(c3c4no[n+]([O-])c4ccc31)CCCC2 | ? | 12.0 | . | 5.6 | -16.5%
O=C(NN=Cc1cccc2ccccc12)C(=O)NN=Cc1cccc2ccccc12 | -16.3 | . | . | . | .
Cc1ccc(NC(=O)c2cnc3ccccc3n2)cc1C | 88.4 | 66.8* | 290.2% | 50.7* | i
COc1cc(OC)cc(C(=O)Nc2nc(-c3nnn(-c4ccc(C)cc4)c3C)ns2)c1 | -105.7* | . | . | . | .
O=C(N/N=C/c1c(O)ccc2ccccc12)c1[nH]ncc1Br | -98.6* | 81.9* | 11.7µM* | 43.5* | 11.7µM*
CC1=CC(C)(C)Nc2ccc(OC(=O)CCN3C(=O)c4ccccc4C3=O)cc21 | -99.5* | 23.2 | 13.1µM* | 21.6* | 6.3%
Cc1ccc(C)c(S(=O)(=O)N2CCN(C(=O)C3CCN(c4ncnc5sc(C)c(C)c45)CC3)CC2)c1 | -67.3* | . | 5.22µM* | . | ?
Cc1sc(NC(=O)C2CCCCC2)c(C#N)c1-c1ccccc1 | -2.9 | 142.0* | 0.0% | 57.2* | 0.0%
N#CCC(=O)Nc1ccc(C(=O)NCCc2c[nH]c3ccccc23)cc1 | 15.7 | -6.5 | 13.1µM* | 1.2 | 7.38µM*
COc1ccc(NC(=O)N2CC(=O)N3[C@H](CO)[C@@H](c4ccc(Br)cc4)[C@@H]3C2)cc1 | -1.1 | . | . | . | .
O=C(Nc1cccc([N+](=O)[O-])c1)c1cccc(C(=O)Nc2cccc([N+](=O)[O-])c2)c1 | 73.9 | -3.1 | 2.94µM* | -4.5 | ?
COc1cccc(-n2c(O)c(C=Nc3c(C)n(C)n(-c4ccccc4)c3=O)c(=O)[nH]c2=O)c1 | 4.5 | -10.5 | 4.2% | -5.6 | 37.7%
COc1cccc(N2CCN(C(=O)CC(C)(C)CC3=NS(=O)(=O)c4ccccc4N3)CC2)c1 | -71.6* | -13.3 | ? | -1.2 | ?
CCC(Oc1ccccc1)C(=O)Nc1nnc(S(=O)(=O)N(CC)CC)s1 (centres undefined) | -2.5 | . | . | . | .
SMILES | HCMV antiviral | Shiga toxin inh | Pf growth 48h | Cycloheximide cs | Pf growth 96h
CCOC(=O)Cn1nc(NC(=O)c2ccc3c(c2)OCO3)cc1C | 9.6 | 6.9 | ? | -2.2 | -3.2%
COc1cc(OC)cc(N(C(=O)c2ccco2)C(C(=O)NC2CCCC2)c2ccc(N(C)C)cc2)c1 (centres undefined) | -21.7 | -11.0 | 11.7µM* | 0.9 | ?
NC(=O)[C@@H]1CC2(CC(c3cccc(NC(=O)COc4ccc(Cl)cc4)c3)=NO2)CN1C(=O)COc1ccc(Cl)cc1 (some centres undefined) | -18.2 | -3.2 | ? | -2.1 | ?
O=C(OCc1ccc(Cl)cc1)c1ccccc1C(=O)c1ccccc1 | -18.8 | 60.2 | 28.6% | 21.4* | 7.7%
Oc1ccccc1C1=Nc2nc3ccccc3n2C(c2ccccc2)C1 (centres undefined) | 67.5 | 84.4* | ? | 49.2* | i
COC(=O)c1cc2oc3ccccc3c2n1Cc1cc(C)ccc1C | 3.2 | . | . | . | .
CC(=O)NNc1nc(-c2ccc(C)cc2)cs1 | -11.1 | 70.6* | 0.0% | 22.6* | -2.9%
CCC(C)Sc1ccc(-c2nc3cnccn3c2NC2CCCCC2)cc1 (centres undefined) | 11.5 | . | 7.38µM* | . | 7.38µM*
Cc1ccc(NC(=O)CCCn2c(=O)c3cccn3c3cccnc32)c(C)c1 | -14.5 | . | . | . | .
COc1ccc(Nc2ccc(S(=O)(=O)N3CCCCC3)cc2[N+](=O)[O-])cc1Cl | ? | 5.1 | ? | 5.5 | 13.1µM*
CCOc1ccc(-c2csc(NC(=O)c3ccc(S(=O)(=O)N4CCc5ccccc5C4)cc3)n2)cc1 | -8.4 | -6.4 | 13.4% | -1.4 | -19.4%
O=C(N/N=C/c1ccc([N+](=O)[O-])cc1)c1cnccn1 | 38.5 | -4.9 | 69.5% | 7.1 | 87.0%
Cc1cc(C(=O)NCc2csc(-c3ccccc3)n2)no1 | 36.4 | 95.4* | 59.2% | 51.1* | 0.5%
N#Cc1ccc(C(=O)Nc2ccc3c(c2)N(C2CCCC2)C(=O)c2ccccc2S3)cc1 | -31.9 | . | . | . | .
O=S(=O)(Cc1ccccc1)c1cnc2ccccc2n1 | -33.3 | 21.1 | 10.4µM* | 5.6 | .
Cc1ccc(NC(=S)N2CCN(S(C)(=O)=O)CC2)cc1 | -38.8 | -5.5 | 38.8% | -0.9 | 10.4µM*
CCOc1ccccc1N1CCN(C(=O)c2c(-c3ccccc3Cl)noc2C)CC1 | ? | -5.9 | 9.28µM* | -2.2 | -8.7%
CCN1/C(=C\C=C2\C(=O)N(c3ccccc3)C(=S)N2C)Sc2ccccc21 | -63.6* | -10.5 | -4.1% | -2.3 | 77.0%[5.75 µM]
O=[N+]([O-])c1cc(S(=O)(=O)N2CCCCCC2)ccc1F | -97.2* | -12.2 | 0.4% | -3.2 | ?
Nc1cc(OCc2ccccc2)ccc1OCc1ccccc1 | 24.8 | . | . | . | .
O=C(NCCCCNC(=O)c1ccc(Br)s1)c1ccc(Br)s1 | -12.4 | -13.8 | . | -2.8 | -1.7%
O=[N+]([O-])c1cc(S(=O)(=O)N2CCCC2)ccc1OCCOc1ccccc1 | -20.0 | . | -18.4% | . | ?
CC(=O)Nc1ccc(CNc2nc(NCC3CC3)nc3ccsc23)cc1 | -14.0 | . | . | . | .
CCc1c(C)nc(SCc2nc(-c3ccccc3)no2)[nH]c1=O | -37.5 | . | . | . | .
O=c1c2ccccc2oc2cc(C#CC3(O)CCCCC3)ccc12 | -80.2* | . | . | . | .
COc1ccc(O)c(-c2cc(-c3ccccc3Cl)[nH]n2)c1 | 158.7 | 33.2* | ? | 25.7* | -12.5%
Cc1nc2cc(NC(=O)C3(C)CCCN(C(C)C)C3)ccc2o1 (centres undefined) | 70.9 | . | . | . | .
Clc1cc(Br)ccc1OCCOCCOc1cccc2cccnc12 | 2.9 | -20.4 | 8.7% | -1.8 | 3.4%
Cc1cc(Br)ccc1NC(=O)c1sc2ncn(Cc3ccccc3Cl)c(=O)c2c1C | 8.6 | . | . | . | .
